Inconclusive results are not listed. Entries that show only a call come without a potency. Unmarked numbers belong to inactive results. Calls of active or inactive are those of the source. Calls come from the whole dose curve; as a rule, active = well fitted activation curve with a large enough effect; inconclusive = small, poorly fitted or top-dose-only effect; inactive = no such curve, though single readings can be large or run the other way.
Potency is the fitted concentration of half-maximal effect.

This test is described as follows: qHTS assay for re-activators of p53 using a Luc reporter: Hit Validation. Note: nearly all actives have a fitted effect of over 75% in size. Particulars: p53-responsive luciferase reporter cells, luminescence, H1299 line expressing heat-sensitive Ala138Val p53; series mostly up to 46.1 µM. The essentials: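 Hit confirmation with a 1:5 dilution series, at 37 deg C for 24 hrs, in H1299 cells co-expressing temperature-sensitive p53-A138V and p53-responsive luciferase. Nocodazole served as control; luminescence read after 10 min with detection reagent.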
Background: Quantitative high-throughput screening tests each substance at several concentrations.
As for `Cc1ccc(S(=O)(=O)CNC(=O)c2ccccc2)cc1`, the Potency result is “inactive”. For `Cc1cc(NC(=O)c2ccco2)sc1C`, the Potency was 18.4 µM (active). The same measure, in the same setting: the result for `Cc1cc(C(=O)COC(=O)c2ccc(O)cc2)c(C)n1CC(F)(F)F` reads 20.6 µM (active). The same measure, in the same setting: the same measure for `COc1ccc2oc(C(=O)Nc3nc(C)cs3)c(C)c2c1`: 1.84 µM (active); for `O=C(NCCN1CCCCC1)Nc1cccc(C(F)(F)F)c1`: “inactive”; for `CCCCCCC1CC(/C(C)=N\NC(N)=O)OC1=O` (stereo not drawn): “inactive”. Still for that read-out and setting: the same measure for `COc1ccccc1-c1cc(C(=O)Nc2cc(C)on2)no1`: 16.4 µM (active). Turning to `Cc1cc(F)ccc1NC(=O)Nc1ccc2c(c1)OCO2`, the Potency result was “inactive”. Same read-out and setting: the same measure for `Cc1ccc(S(=O)(=O)NCCOc2nc(N(C)C)nc(N3CCOCC3)n2)cc1`: “inactive”; for `O=C(Nc1nnc(-c2cccs2)o1)c1cccc(C(F)(F)F)c1`: “inactive”. Still for that read-out and setting: the result for `CCc1ccc2[nH]c(=O)c(CN(CCN(CC)CC)C(=O)NC3CCCCC3)cc2c1` reads “inactive”.

Regarding `CCC(=O)Nc1ccc2oc(-c3cccc(C)c3)nc2c1`, the Potency was 0.0731 µM (active). Same read-out and setting: the same measure for `Cc1cc(NC(=O)c2c(F)c(F)c(F)c(F)c2F)no1`: “inactive”; for `CC(C)(C)c1cc(-n2ccnc2)n2ncc(-c3ccc(Cl)cc3)c2n1`: “inactive”; for `O=C(Nc1nnc(-c2cccs2)o1)c1cccc(Oc2ccccc2)c1`: “inactive”.

Regarding `N#CC(c1ccccc1)C1CCN(Cc2ccccc2)CC1` (stereo not drawn), the Potency entry was “inactive”. The same measure, in the same setting: the same measure for `C/C(=N\NC(=O)c1cccs1)C(C)(C)C`: “inactive”.

On to `COc1ccc(CCC(C)NCC(C)c2ccccc2)cc1` (stereo not drawn), for which the Potency result is “inactive”. Consider `Cc1ccc2cc(CCNC(=O)c3ccco3)c(=O)[nH]c2c1C`, for which the Potency was 2.31 µM (active). In the case of `CCN(CC)C(=O)CSc1ncnc2c(-c3cccs3)nsc12`, the Potency entry was “inactive”. Still for that read-out and setting: the same measure for `Clc1ccccc1Nc1nc2ccccc2o1`: 5.17 µM (active); for `Cc1noc(C)c1C(=O)OCC(=O)N1CCc2ccccc21`: “inactive”. Turning to `Cc1ccc(-c2nnc(SCc3ccccc3F)o2)cc1`, the Potency was 1.3 µM (active). Still for that read-out and setting: the result for `Cc1csc(NC(=O)CSc2nnc(-c3cccs3)n2C)n1` reads “inactive”. Take `COc1cc(NC(=O)CN2CCCCC2)c(C)cc1[N+](=O)[O-]`: the activation was 9.16% [at 9.22 µM]. As for `COCCCN=C(c1ccco1)n1c(=S)nc(-c2ccco2)n(CCCOC)c1=S`, the Potency result is “inactive”. On the same count and under the same terms, the result for `Cc1cccc(-n2c(C)cc(/C=N\NC(=O)c3cccs3)c2C)c1` reads 1.16 µM (active); that for `Clc1ccc(Nc2nc(-c3cccs3)cs2)nc1`, 4.11 µM (active). On the same count and under the same terms, the result for `COc1cccc(N(C(=O)c2nc3nccc(C)n3n2)c2nc3ccccc3s2)c1` reads 7.31 µM (active); that for `Cc1cc(/C=C2/C(=O)NN(c3ccccc3)C2=O)c(C)n1-c1cccc(O)c1`, 10.3 µM (active); that for `CCc1ccc(NC(=O)c2cnn3ccccc23)cc1`, 0.92 µM (active). The same measure, in the same setting: the same measure for `Cc1cccc(Nc2cc(=O)[nH]c(=O)[nH]2)c1C`: “inactive”; for `COc1ccc(-n2nc([N+](=O)[O-])c(=NCc3ccco3)n2O)cc1`: “inactive”; for `N#CC(Cc1ccccc1)(Cc1ccccc1)C(=O)NN`: “inactive”. `O=C(CSc1ccccc1)Nc1ccc(-c2nc3ccccc3[nH]2)cc1`: the Potency result was “inactive”.

`COc1ccc(/C(N)=N/OC(=O)c2cccs2)cc1`: the Potency is 5.17 µM (active). The same measure, in the same setting: the result for `O=C(NC(=S)Nc1cccc(O)c1)C1CCCCC1` reads 14.6 µM (active); that for `OC(COc1ccc2cc(Br)ccc2c1)CN1CCCC1` (stereo not drawn), “inactive”.

(Values after PubChem BioAssay AID624305 (National Center for Advancing Translational Sciences (NCATS), 2012).)
